From PubChem BioAssay
Calls of active or inactive are those of the source. Unless noted, how the calls were made is not given here.

Legend:
[1] = chitosan synthesis blockers in C. neoformans – flow cytometry, Cibacron Brilliant Red staining (AID 1347148); details: Cryptococcus neoformans chitosan, stronger effect = lower value; at 10 µM unless noted;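 further: compound exposure lasted three days at 37 degrees C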
[2] = compounds altering HSF1 focus formation in cells – imaging, Selleck Cancer Library (AID 1347162; in the data active means plate-normalised HSF1 focus index below about 0.46); details: human cells, HSF1 nuclear foci imaging, at 10 µM; SSMD: measured here: HSF1 foci SSMD mean; cell count: measured here: cell number; plate-normalised HSF1 focus index: stronger effect = lower value
[3] = P. berghei load reduction in hepatocytes – cell-based, HepG2, luciferase luminescence, HepG2 viability, primary screen (AID 624349; in the data active means parasite load remaining mostly below about 12%, no sharp cut-off; inactive means mostly above about 10%;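 further: 100% = mean of DMSO negative control wells on the same plate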); details: P. berghei liver stage in HepG2, luciferase luminescence, concentration not given here; parasite load remaining: stronger effect = lower value; viability: measured here: HepG2 viability without parasites
[4] = compounds altering viability of human ES cells (AID 493140); details: human embryonic stem cell survival screen; stronger effect = higher value;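 further: cells exposed to compounds for four days before counting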

SMILES: N#Cc1cc2c(OC[C@@H](O)CN3CCN(C(c4ccccc4)c4ccccc4)CC3)cccc2[nH]1
- fold fluorescence [1]: 3.58 [at 107.2 µM] (inactive)

SMILES: COC(=O)C1=C(C)NC(C)=C(C(=O)OCCN(C)Cc2ccccc2)[C@H]1c1cccc([N+](=O)[O-])c1
- fold fluorescence [1]: 4.49 [at 104.3 µM] (inactive)

SMILES: CCCCCCCCCCCCCCCCOC[C@@H](COP(=O)([O-])OCC[N+](C)(C)C)OC(=O)NC
- fold fluorescence [1]: 5.1 (inactive)

SMILES: CC[C@@]1([C@@H]2O[C@@H]([C@H]3O[C@@](O)(CO)[C@H](C)C[C@@H]3C)C[C@@H]2C)CC[C@H]([C@]2(C)CCC3(C[C@H](O)[C@@H](C)[C@@H]([C@@H](C)[C@@H](OC)[C@H](C)C(=O)O)O3)O2)O1 (stereo partly drawn)
- fold fluorescence [1]: 4.7 [at 72.2 µM] (inactive)

SMILES: O=C(NC[C@H]1CCCCN1)c1cc(OCC(F)(F)F)ccc1OCC(F)(F)F
- fold fluorescence [1]: 6.98 [at 120.7 µM] (inactive)

SMILES: CNC(=O)[C@@H]1O[C@H](n2cnc3c(NCc4cccc(I)c4)ncnc32)C(O)[C@@H]1O (stereo partly drawn)
- fold fluorescence [1]: 4.36 [at 98 µM] (inactive)

SMILES: C=CCNC1=C2C[C@H](C)C[C@@H](OC)[C@@H](O)[C@H](C)/C=C(\C)[C@@H](OC(N)=O)[C@H](OC)/C=C\C=C(/C)C(=O)NC(=CC1=O)C2=O
- fold fluorescence [1]: 7.27 [at 85.4 µM] (inactive)

SMILES: CCCCC[C@H](O)c1cccc(OCc2ccc3ccccc3n2)c1
- fold fluorescence [1]: 5.53 (inactive)

SMILES: CC1(COc2ccc(C[C@@H]3SC(=O)NC3=O)cc2)CCCCC1
- fold fluorescence [1]: 5.39 (inactive)

SMILES: CCCCC[C@@H](O)/C=C/[C@H]1[C@H](CCCCCCC(=O)O)C(=O)C[C@@H]1O
- fold fluorescence [1]: 4.03 (inactive)

SMILES: C=C(C)[C@H]1CC[C@@]2(C(=O)O)CC[C@@]3(C)[C@@H](CC[C@H]4[C@]5(C)CC[C@@H](O)C(C)(C)[C@H]5CC[C@@]43C)[C@H]12
- fold fluorescence [1]: 3.34 [at 109.5 µM] (inactive)

SMILES: C=C1CC[C@@H](O)C/C1=C/C=C1\CCC[C@]2(C)[C@@H]1CC[C@H]2[C@@H](C)CC[C@H](O)C(C)(C)O
- fold fluorescence [1]: 6.63 (inactive)

SMILES: CCCCCCCC/C=C\CCCCCCCCOC[C@@H](COP(=O)([O-])OCC[N+](C)(C)C)OC(C)=O
- fold fluorescence [1]: 3.92 (inactive)

SMILES: CC(C)=CCC(O)C1=CC(=O)c2c(O)ccc(O)c2C1=O (stereo not drawn)
- fold fluorescence [1]: 6.4 [at 173.4 µM] (inactive)

SMILES: CCCCC/C=C\C/C=C\C/C=C\C/C=C\CCCC(=O)O[C@@H](COCCCCCCCCCCCCCCCC)COP(=O)([O-])OCC[N+](C)(C)C
- fold fluorescence [1]: 5.54 (inactive)

SMILES: CCCCC[C@@H](O)/C=C/[C@H]1[C@@H]2C/C(=C/CCCC(=O)O)O[C@@H]2C[C@@H]1O
- fold fluorescence [1]: 4.1 (inactive)

SMILES: C[C@@](O)(C(=O)Nc1ccc(S(=O)(=O)c2ccccc2)cc1)C(F)(F)F
- fold fluorescence [1]: 5.17 [at 133.9 µM] (inactive)

SMILES: CC[C@@H](C(=O)[C@@H](C)[C@@H](O)[C@H](C)[C@@H]1O[C@@H]([C@@H](CC)C(=O)O)CC[C@@H]1C)[C@H]1O[C@]2(C=C[C@@H](O)[C@]3(CC[C@@](C)([C@H]4CC[C@](O)(CC)[C@H](C)O4)O3)O2)[C@H](C)C[C@@H]1C
- SSMD [2]: 4.08
- cell count [2]: 7580
- plate-normalised HSF1 focus index [2]: 1.26 (inactive)

SMILES: CC(C)COC[C@H](CN(Cc1ccccc1)c1ccccc1)N1CCCC1
- fold fluorescence [1]: 8.48 [at 136.4 µM] (inactive)

SMILES: CC[C@@H](CO)Nc1nc(NCc2ccccc2)c2ncn(C(C)C)c2n1
- parasite load remaining [3]: 32.6% (inactive)
- viability [3]: 67.3%
- fold fluorescence [1]: 9.95 [at 141.1 µM] (inactive)

SMILES: CCCCC[C@@H](O)/C=C/[C@H]1[C@@H]2C/C(=C/CCCC(=O)O)C[C@@H]2C[C@@H]1O
- fold fluorescence [1]: 4.8 (inactive)

SMILES: CCCCCCCCCCCCCCC[C@H](O)[C@@H](CO)NC(C)=O
- fold fluorescence [1]: 4.64 (inactive)

SMILES: COc1ccc(Cc2nn3c([C@@H](CCCc4ccccc4)[C@@H](C)O)nc(C)c3c(=O)[nH]2)cc1OC
- SSMD [2]: 2.11
- cell count [2]: 7160
- plate-normalised HSF1 focus index [2]: 1.12 (inactive)

SMILES: COC(=O)c1ccc(O)c(NC(=O)COc2ccc(C34CC5CC(CC(C5)C3)C4)cc2)c1
- SSMD [2]: -6.52
- cell count [2]: 7200
- plate-normalised HSF1 focus index [2]: 0.766 (inactive)

SMILES: CCCCC/C=C\C=C\[C@@H](O)CCCCCCCC(=O)O
- survival [4]: 108 (inactive)
- fold fluorescence [1]: 5.71 [at 1 µM] (inactive)

SMILES: OC[C@@H]1NC[C@H](O)[C@H](O)[C@H]1O
- fold fluorescence [1]: 8.15 [at 306.4 µM] (inactive)

SMILES: O=C1Nc2ccc(-c3cccnc3)cc2/C1=C/c1ccc[nH]1
- SSMD [2]: -1.39
- cell count [2]: 7060
- plate-normalised HSF1 focus index [2]: 0.916 (inactive)
